{"source": "PubChem BioAssay (NCI)", "note": "Compounds without any hit were thinned out: in the full panel of roughly 83,000, 20% have a hit.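 Percent growth is the endpoint: 0 to 100 indicates growth inhibition (40 means 60% inhibition), 0 means no net growth, and negative values indicate cell death.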 A number with no mark means an inactive call. The source made the active and inactive calls. Rule for the calls: active = growth percent below 10; inactive = the rest.", "data": [{"tested_on": "HL-60(TB) leukemia", "assay": "NCI-60 one-dose screen, 48 h (100 = growth as untreated, 0 = no growth, -100 = all killed)", "settings": "10 µM unless noted", "values": [{"smiles": "CC(C)=CC/C=C(/C)[C@H]1CC[C@]2(C)[C@@H]1CC[C@@H]1[C@@]3(C)CC/C(=N/O)C(C)(C)[C@@H]3CC[C@]12C", "growth": "5.9% [100 µM] (active)"}, {"smiles": "Cc1cc(C)nc(SC2=C(Nc3cccc(Cl)c3)C(=O)N(Cc3ccccc3)C2=O)n1", "growth": "18.1% [30 µM]"}, {"smiles": "CNC(=O)c1cc(Oc2cccc3nc(NC(=O)Nc4cc(C(F)(F)F)cc(C(F)(F)F)c4)ccc23)ccn1", "growth": "70.5%"}, {"smiles": "CC(=O)N[C@H](C(=O)N[C@@H](CCCNC(=N)N)C(=O)N[C@@H](CCCCN)C(=O)N[C@@H](CCCNC(=N)N)C(=O)N[C@]1(C)CCCCCC/C=C\\CCC[C@@](C)(C(=O)N[C@@H](CCCNC(=N)N)C(=O)N[C@@H](CCC(=O)O)C(=O)N[C@@H](CC(C)C)C(=O)N[C@H](C(=O)N[C@@H](CCC(=O)O)C(N)=O)C(C)C)NC(=O)[C@H](CCC(N)=O)NC(=O)[C@H](CC(C)C)NC(=O)[C@H](CC(C)C)NC(=O)[C@H](CCCNC(=N)N)NC(=O)[C@H](CCCNC(=N)N)NC(=O)[C@H](CC(C)C)NC1=O)C(C)C", "growth": "15.9%"}, {"smiles": "C(=N\\Nc1ccccn1)/c1ccccn1", "growth": "12.3%"}, {"smiles": "Cc1ccc2c(NCCCN(C)C)c3c(C)nn(C)c3nc2c1", "growth": "32.4%"}, {"smiles": "Cc1ccc(C(=O)c2ccc(CC(=O)N=Nc3c(O)[nH]c4ccc(Br)cc34)n2C)cc1", "growth": "89.4%"}, {"smiles": "COc1cc(/C=N/NC(=O)c2ccc(C)nc2)cc(OC)c1OC", "growth": "56%"}, {"smiles": "NS(=O)(=O)c1ccc(CCN2C(=O)/C(=C\\c3ccc(Cl)cc3)C=C2c2ccc(Oc3ccccc3)cc2)cc1", "growth": "83.7%"}]}]}
